# From PubChem
# Pf Dd2 growth: inhibitors of Plasmodium falciparum Dd2 growth. P. falciparum Dd2 growth, SYBR Green, 72 h. AID 1347417. Potency, µM (titrated, usually from 28.9 µM), hits mostly inhibitors. 4.3% of 120,000 active; active = well fitted inhibition curve with a large enough effect; also: nearly all actives have a fitted effect of over 65% in size
#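 Readout: SYBR Green fluorescence, 485 nm excitation, 535 nm emission, after ~16 h lysis at 37C. Before that, Dd2-infected red cells (2.5% hematocrit) grew 72 h with compound, 29 uM top final concentration.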
# A number is an active result; i = inactive; [ ] = remark or other dose. This excerpt belongs to a sample that is enriched for hits.
SMILES,Pf Dd2 growth
CN(C)[C@H]1CCCCN(C(=O)c2ccc(CSc3ccccn3)cc2)C1,i
Cc1ccc(-n2ncc(C(=O)N3CCC(c4ccccc4)C3)c2C2CCN(C(=O)OC(C)(C)C)CC2)cc1 (stereo unspecified),11µM
O=C(CSc1nnc(-c2ccc(Cl)cc2)c(-c2ccc(Cl)cc2)n1)NC1CCCC1,i
CCn1cc(S(=O)(=O)N2CC[C@H](c3nc(C)no3)[C@H](NC(=O)C3CC3)C2)cn1,i
CC(C)c1noc(-c2cn(C3CCCN(C(=O)c4ccc(F)cc4Cl)C3)nn2)n1 (stereo unspecified),i
COc1cccc(CC(=O)N2CCN(C(=O)c3nnn4c3COC(c3ccc(F)cc3)C4)CC2)c1 (stereo unspecified),i
O=C(NCc1ccccn1)C1CCN(C(=O)c2ncn3c2COC(c2ccc(Cl)cc2)C3)CC1 (stereo unspecified),i
CCOC(=O)CCNC(=O)c1ccc2c(c1)N(CC)C1CCCCCN1C2=O (stereo unspecified),i
CCN(CC)CCCNC(=O)Cn1c(-c2cccs2)cc2cc(Cl)ccc21,11.2µM
COc1ccc(-c2ccc3c(N)c(C(=O)Nc4cccc(C)c4)sc3n2)cc1,i
COCC(=O)N1CCC(O)(c2csc(CN3CCc4ccccc4C3)n2)CC1,i
CN(C)C1CCN(C(=O)C2(N(C)CCc3ccccc3)Cc3ccccc3C2)C1 (stereo unspecified),5µM
COc1ccc(Cn2c(=O)c3oc4ccccc4c3n(Cc3cccc(F)c3)c2=O)cc1,i
O=C([C@@H]1C[C@H](Oc2cccnc2)CN1C(=O)c1ccncc1)N1CCCC1,i
COc1ccc(OC)c2nc(-c3cccc(Cl)c3)c(CN3CC(O)C3)cc12,i
COc1ccc(-c2nc(C3CC3)nc3c2CN(C(=O)c2ccc(C(F)(F)F)cc2)CC3)cc1,i
CCCOc1ccc(Nc2cc(C)nc(C)n2)cc1,i
O=C1Nc2ccccc2OCC12CCN(Cc1cccc3ccccc13)CC2,i
O=C(CN1CC2CC(C1)[C@H]1CCCC(=O)N1C2)Nc1ccc(N2CCOCC2)cc1 (stereo partly specified),i
CCC(C(=O)Nc1ccc2c(c1)CN(Cc1ccccc1OC)C(=O)C(C)O2)c1ccccc1 (stereo unspecified),2.5µM
CN(C)C(=O)C1CN(C(=O)Nc2ccc(F)cc2)CC12CCOCC2 (stereo unspecified),i
O=C1c2c(nc(CNc3ccc(F)cc3)n2Cc2ccccc2)NCCN1CCN1CCCCC1,i
COc1cccc(CNC(=O)C2(c3ccc(NC(C)=O)cc3)CCCCC2)c1,i
CCNC(=O)c1ccc2c(c1)C1(CCN(CC3CC3)C1)CN2Cc1ccccc1 (stereo unspecified),i
CCN1CCN(c2cc(C)c3cc(NC(=O)/C=C/c4cccc(OC)c4OC)ccc3n2)CC1,1.1µM
SMILES,Pf Dd2 growth
O=C(Cc1cccc(Cl)c1)N1CCn2c(nnc2-c2ccccc2)C1,i
CN(C)c1cc(N2CCCC(NC(=O)Cc3ccsc3)C2)ncn1 (stereo unspecified),i[5.79 µM]
COc1ccc(CCC(=O)N2CCCCCNC(=O)[C@@H]3CCC[C@@H]32)cc1,i
CCc1ccc(CN2CCCC(c3nnc(Cn4ccnc4)n3C)C2)nc1 (stereo unspecified),i
COc1cccc(OC)c1CN1CC[C@@H]2CN(S(C)(=O)=O)[C@@H]2C1,i
CNC(=O)c1cccc(-c2cnc(Nc3ccc(F)c(Cl)c3)c3c2CCO3)c1,11µM
Cc1cc(C)cc(NC(=O)Cn2c(=O)n(CC(=O)NCCc3ccccc3)c(=O)c3ccccc32)c1,i
CCCn1ccc2oc(C)c(C(=O)NCc3ccccc3)c2c1=O,i
CC(C)CCN1CCC(O)(c2csc(CN3CCc4ccccc4C3)n2)CC1,12.6µM
O=C1CC(c2ccccc2)N(C(=O)CNC(=O)c2cc(-c3ccc(F)cc3)n[nH]2)CCCCCN1 (stereo unspecified),i
Cc1ccc(NC(=O)C2CCCN(S(=O)(=O)c3cccc4nsnc34)C2)cc1C (stereo unspecified),i
Cc1noc(C)c1[S+](=O)([O-])N1CCCC2(C1)C(=NC1CCCCC1)NC(=O)N2c1cccnc1 (stereo unspecified),i
COc1ccc(S(=O)(=O)N[C@H](C)c2onc(-c3cccnc3)c2C(=O)O)cc1,i
COc1cc(Cl)c(C)cc1NC(=O)c1ccc2c(Cl)c3c(nc2c1)CCC3,i
COCCN1CC(CO)C2(CCN(Cc3cccc(Cl)c3)CC2)C1 (stereo unspecified),10µM
CCN1c2cc(C(=O)Nc3ccc(N(C)C)cc3)ccc2C(=O)N2CCCCCC21 (stereo unspecified),i
O=C(C1CCCC1)N1CC2(CCN(Cc3ccccn3)CC2)Cc2ccccc21,10µM
COc1ccc(CCNC(=O)c2ccc3c(Cl)c4c(nc3c2)CCCC4)cc1OC,11µM
COc1ccc(C(=O)N2CCCC(n3cc(-c4nc(C)no4)nn3)C2)cc1F (stereo unspecified),i
CCC1=C(C(=O)OC)C(c2ccccc2)N2C(CC(=O)NCCCN3CCCC3=O)=CSC2=N1 (stereo unspecified),i
O=C(NCc1ccc2c(c1)OCO2)c1ccc2c(c1)N(Cc1ccccc1)C(=O)c1ccccc1S2=O (stereo unspecified),i
COCCNC(=O)c1nc2c(o1)CCN(Cc1ccc(OC)cc1)CC2,i
O=C(Nc1ccc(Cl)cc1Cl)c1cccn2cncc12,13µM
Cc1ccc(-c2nc3ccc(Br)cn3c2Nc2ccc3c(c2)OCO3)o1,i
O=C1NC(=NC2CCCCC2)C2(CCN(CC3CCCCC3)C2)N1c1cc(F)cc(F)c1 (stereo unspecified),5µM
SMILES,Pf Dd2 growth
Cc1ccc(NCc2cccn2-c2nnc(N3CCC(C(=O)NCc4ccccc4C)CC3)s2)cc1,i
COc1cccc(-c2ccccc2NC(=O)C2CCN(Cc3cc(F)ccc3F)CC2)c1,i
O=C(Nc1ccccc1)N1CCc2c(c3ccccc3n2CC2CC2)C1,i
COc1cccc(CCC(=O)NCCC2CCN(C(=O)Nc3ccc(C)c(F)c3)CC2)c1,i
COc1ccc(NC(=O)N2CCc3c(C(=O)NCCN4CCCCCC4)cccc32)cc1,2.8µM
Cc1cn2nc(C(=O)Nc3ccc4c(c3)OCCO4)cc2c(N2CCSCC2)n1,i
Cc1ncccc1C(=O)N1CC(Oc2ccccc2-c2nc(-c3ccccc3)no2)C1,11µM
O=C1CC2CCN(Cc3ccc(Cl)cc3)CC2CCN1 (stereo unspecified),i
COCCCNC(=O)c1ccc(CSc2nc3cccnc3n2Cc2ccc(OC)cc2)cc1,i
CCCOc1ccc(C2c3c(-c4c(C)cc(C)cc4O)n[nH]c3C(=O)N2CCO)cc1 (stereo unspecified),i
COc1ccc(-c2noc(CN3CCCCC3c3cccc(F)c3)n2)c(OC)c1OC (stereo unspecified),i
CCc1noc(-c2cn(C3CCN(C(=O)c4ccc(OC)cc4C)C3)nn2)n1 (stereo unspecified),i
CC(C)CCN1CCC(N2CCN(C(=O)c3ccsc3)CC2)C1=O (stereo unspecified),i
Cc1ccc(NC(=O)N2CCN(c3nnnn3-c3cccc(C(F)(F)F)c3)CC2)cc1F,7.9µM
CCOc1ccccc1N1CC(c2nc3ccccc3n2CCCOc2ccccc2OC)CC1=O (stereo unspecified),i
CCCCc1ccc(NC(=O)c2ccc(=O)n(Cc3cccc(C)c3)c2)cc1,i
Cc1cccc(Nc2nc(-c3ccccc3)nc3ccccc23)c1,i
Cc1ccc(Nc2nc(C)c(NC(=O)c3ccc(C)cc3)c(Nc3ccc(C)cc3)n2)cc1,8.9µM
CN(C)C(=O)N1CCN(C(=O)c2noc3c2CCCC3)[C@H]2CS(=O)(=O)C[C@H]21,i
CN(C)S(=O)(=O)N1CCCC1C(=O)Nc1ccc(-c2cccc(F)c2)cc1 (stereo unspecified),i
CCc1ccc(Oc2c(C(F)(F)F)oc3c(CN4CCN(CC)CC4)c(O)ccc3c2=O)cc1,0.1µM
